Most compounds without a hit are left out; they make up all but 10% or so of the library.
G9a block = qHTS Assay for Inhibitors of Histone Lysine Methyltransferase G9a; Potency, µM (highest dose often 102 µM), most hits filed as inhibitors; 350,000 compounds, 8.8% hits; G9a H3K9 monomethylation, AlphaScreen, 2 h; Histone-lysine N-methyltransferase EHMT2 (Homo sapiens), Q96KQ7; AID 504332, 2011; further: nearly all actives have a fitted effect of over 75% in size
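G9a (20 nM) was preincubated 15 min with compound, then reacted 2 h at room temperature with 500 nM biotin-H3K9 peptide and 20 µM SAM. Monomethyl-H3K9 detected by AlphaScreen using anti-H3K9me1 antibody.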
VDR inhibitor = Inhibitors of the vitamin D receptor (VDR): qHTS; Vitamin D3 receptor (Homo sapiens), P11473; VDR-SRC2-3 peptide fluorescence polarization, 2 h; Potency, µM, most hits filed as inhibitors; 400,000 compounds, 0.93% hits
Target sequence (P11473 whole entry, looked up): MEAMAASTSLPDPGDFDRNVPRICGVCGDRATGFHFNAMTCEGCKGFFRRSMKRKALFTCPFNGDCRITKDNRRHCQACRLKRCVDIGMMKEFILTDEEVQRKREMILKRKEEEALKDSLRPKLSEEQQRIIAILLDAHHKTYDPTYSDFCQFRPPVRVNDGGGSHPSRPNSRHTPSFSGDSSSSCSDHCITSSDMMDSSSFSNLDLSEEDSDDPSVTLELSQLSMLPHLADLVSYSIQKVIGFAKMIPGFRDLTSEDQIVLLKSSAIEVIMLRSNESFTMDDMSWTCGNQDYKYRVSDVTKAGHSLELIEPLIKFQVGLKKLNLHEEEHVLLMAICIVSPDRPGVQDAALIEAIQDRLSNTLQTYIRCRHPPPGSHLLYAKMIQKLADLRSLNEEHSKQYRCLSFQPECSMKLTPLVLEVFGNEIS
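FP read-out; VDR + SRC2-3 coactivator peptide; 23 nl compound by pintool; 2 h RT incubation; reagents held at 4 deg C, protected from light.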
CCT chaperon mod = High-Throughput Screening for Modulators of Cytosolic Chaperonin Activity; purified chaperonin ATPase assay, HTRF ADP detection, 30 min; activity change, % (concentration not given with the values), hits read low; 360,000 compounds, 0.3% hits; AID 651819, 2012; in the data active means activity change below about -30%
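We incubate TRiC, 40 or 20 nM final, with library compounds at 76 uM and 10 uM ATP for 30 min at 37 °C. ADP formed is detected with Transcreener HTRF reagents after 30 min at room temperature.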
PLK1 PBD block = qHTS for Inhibitors of PLK1-PDB (polo-like kinase 1 - polo-box domain): Primary Screen | Serine/threonine-protein kinase PLK1 (Homo sapiens), P53350 | Plk1 PBD binding of FITC phosphopeptide, fluorescence polarization | Potency, µM, actives largely listed as inhibitors | 360,000 compounds, 2.8% hits; further: series mostly up to about 57 µM; nearly all actives have a fitted effect of over 65% in size
MmCpn inh = Inhibitors of TCP-1 ring complex (TRiC) of Methanococcus maripaludis (MmCpn): qHTS; Chaperonin Mm-Cpn (Methanococcus maripaludis); purified Mm-Cpn ATPase, ADP Transcreener TR-FRET; Potency, µM (doses to about 76.9 µM), usual class: inhibitors; 330,000 compounds, 0.031% hits; further: nearly all actives have a fitted effect of over 80% in size
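Quantitative HTS used 25 nM Mm-CPN and 10 uM ATP in magnesium/KCl Tris buffer, pH 7.4, with 1 mM DTT. Hydrolysis ran 30 min at 37°C; ADP was read by HTRF.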
Sfp inh = qHTS Assay for Inhibitors of Bacillus subtilis Sfp phosphopantetheinyl transferase (PPTase) | 310,000 compounds, 3.5% hits | AID 1490, 2009 | 4'-phosphopantetheinyl transferase ffp (Bacillus subtilis), Q9F4F7 | Potency, µM, most hits filed as inhibitors | Biochemical Sfp PPTase activity, qHTS;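 further: the enzyme is Sfp with the accession as filed and its product quenches rhodamine fluorescence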
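Buffer: 50 mM Hepes-Na pH 7.6, 10 mM MgCl2, 0.01% Nonidet P-40, 0.01% BSA. Enzyme 15 nM, pre-exposed to compound 15 min; substrates then added and fluorescence change tracked over 30 min.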
Hits are given with their value; [ ] = another dose, or the depositor's remark. Unless noted, the call rests on the fitted dose curve; in most records, active means well fitted curve in the direction sought with a large enough effect; inconclusive means small, poorly fitted or top-dose-only effect, or another doubt; inactive means no such curve, though single readings can be large; an effect the other way counts as inactive or inconclusive.

How did Cc1ccc(/C=N/NC(=O)CSc2nc3ccccc3[nH]2)o1 do in these assays?
G9a block: 45µM; VDR inhibitor: inactive; CCT chaperon mod: inactive; PLK1 PBD block: inactive; MmCpn inh: inactive; Sfp inh: inactive

Results for Nc1ccc(N2CCN(C(=O)c3cccs3)CC2)cc1 ?
G9a block: 1.4µM; VDR inhibitor: inconclusive; CCT chaperon mod: inactive; PLK1 PBD block: inactive; MmCpn inh: inactive; Sfp inh: inactive

How did CCN1CCN(c2c(/C=C3\SC(=S)N(Cc4ccco4)C3=O)c(C)c(C#N)c(=O)n2C)CC1 do in these assays?
G9a block: 22µM; VDR inhibitor: inactive; CCT chaperon mod: inactive; PLK1 PBD block: inactive; MmCpn inh: inactive; Sfp inh: 25µM

How did Nc1ccc(-c2cnc[nH]2)cc1[N+](=O)[O-] do in these assays?
VDR inhibitor: inactive; CCT chaperon mod: inactive; PLK1 PBD block: inactive; MmCpn inh: inactive; Sfp inh: inactive

What do the screens show for `CCOC(=O)N1C(COCc2ccccc2)C=CCS1(=O)=O` (stereo unspecified)?
VDR inhibitor: inactive; Sfp inh: inactive

What do the screens show for `CCCCCc1cc(=O)oc2c(C(CCN3CCCC(C)C3)c3ccc(N(C)C)cc3)c(OC)cc(OC)c12` (stereo unspecified)?
G9a block: inactive[12.7 µM]; VDR inhibitor: inactive; CCT chaperon mod: inactive; PLK1 PBD block: inactive; MmCpn inh: inactive; Sfp inh: 56.2µM

What do the screens show for `CC(=O)Nc1sc(/C(C#N)=C/c2ccc(Cl)c(Cl)c2)nc1-c1ccc(C)cc1`?
G9a block: inactive; VDR inhibitor: inactive; CCT chaperon mod: inactive; PLK1 PBD block: inactive; MmCpn inh: inactive; Sfp inh: 16µM

How did O=C(Cc1ccc(-n2cccc2)cc1)N1CCN(c2ccccc2F)CC1 do in these assays?
G9a block: 50µM; VDR inhibitor: inactive; CCT chaperon mod: inactive; PLK1 PBD block: inactive; MmCpn inh: inactive; Sfp inh: inactive

What do the screens show for `O=C(CCN1C(=O)/C(=C/c2ccccc2Cl)SC1=S)Nc1ccccn1`?
G9a block: 7.9µM; VDR inhibitor: inactive; CCT chaperon mod: inactive; PLK1 PBD block: inactive; MmCpn inh: inactive; Sfp inh: inactive

How did CCOC(=O)C1CSc2[nH]c(=O)sc2C1c1ccccc1 (stereo unspecified) do in these assays?
G9a block: 44.7µM; VDR inhibitor: inactive; CCT chaperon mod: inactive; PLK1 PBD block: inactive; MmCpn inh: inactive; Sfp inh: 39.8µM

What do the screens show for `CCCCn1c(CNC(=O)C23CC4CC(CC(C4)C2)C3)nnc1SCC(=O)Nc1ccc(F)cc1`?
G9a block: inactive; VDR inhibitor: inactive

How did CCn1c(=O)cc(C(=O)OC)sc1=Nc1ccc(F)c(F)c1 do in these assays?
G9a block: inconclusive; VDR inhibitor: inconclusive; CCT chaperon mod: inactive; PLK1 PBD block: inactive; MmCpn inh: inactive; Sfp inh: inactive

How did COc1ccccc1-c1nc2s/c(=C\c3cccs3)c(=O)n2n1 do in these assays?
G9a block: 2.8µM; VDR inhibitor: inactive; CCT chaperon mod: inactive; PLK1 PBD block: inactive; MmCpn inh: inactive; Sfp inh: inactive

Results for COc1ccc(NC(=O)CSC2=Nc3ccccc3C3=NC(Cc4ccccc4)C(=O)N23)cc1Cl (stereo unspecified) ?
G9a block: inactive; VDR inhibitor: inactive

Results for CCc1ccccc1NC(=O)CSc1nnc(-c2ccc(OC)cc2)s1 ?
G9a block: inactive; VDR inhibitor: inactive

Results for CCCCCCCCCCC[N+](C)(C)CC/C=C1/c2ccccc2Sc2ccc(Cl)cc21 ?
G9a block: 35µM; VDR inhibitor: inactive; CCT chaperon mod: inactive; PLK1 PBD block: inconclusive; MmCpn inh: inactive; Sfp inh: 40µM

How did COc1ccc(Br)cc1CNC(=O)CSc1cc(=O)n(C)c2ccccc12 do in these assays?
G9a block: inactive; VDR inhibitor: inactive

Screening results: PubChem BioAssay, National Center for Advancing Translational Sciences (NCATS)
